According to PubChem BioAssay AID2314 (National Center for Advancing Translational Sciences (NCATS), 2010):
The campaign covered roughly 300,000 compounds. About 37,000 (12%) were called active. The full list was thinned out, with actives kept by preference. Unmarked numbers belong to inactive results. Cut-off read from the data, not from the text of the source: active = max response mostly above about 13% (no sharp cut-off); inactive = mostly below about 14%.

Test: Cycloheximide Counterscreen for Small Molecule Inhibitors of Shiga Toxin; note: read at 38.3 µM for the half of the compounds with a filed dose; 0% is about no effect
Settings: cell reporter, cycloheximide protein synthesis inhibition counterscreen; hits give high values
Molecule `COc1ccc(NS(=O)(=O)c2ccc(O)c(C(=O)OCC(=O)NC3CCCCC3)c2)cc1` has a max response of 0.885%.
`COc1cccc(CC2(CO)CCCN(Cc3nc(-c4cccs4)oc3C)C2)c1` (stereo not given) showed a max response of 1.79%.
For `O=C(CC1CCCCC1)NCc1ccc(F)cc1`, the max response was 24.8% (active).
In the case of `Cc1cccc(N(C)C(=O)CN2C(=O)COc3ccc(S(=O)(=O)N4CCCCCC4)cc32)c1`, the max response is reported as -2.56%.
`COc1ccc(-c2noc(C(C)NS(=O)(=O)c3ccc(NC(C)=O)cc3)n2)cc1` (stereo not given) showed a max response of -8.48%.
With `O=c1oc2ccccc2cc1-c1csc(Nc2ccc(O)cc2)n1` the max response was 46% (active).
With `COc1ccc(NS(=O)(=O)c2ccc(N3CCOCC3)c(NC(=O)c3ccccc3Br)c2)cc1` the max response was -1.16%.
Work on `O=C(COc1ccccc1)Nc1ccc(N2CCN(C(=O)c3cccs3)CC2)cc1` yielded a max response of -1.71%.
In the case of `CC(=O)Oc1cccc(N2C(=O)C3CC=C(Cl)CC3C2=O)c1` (stereo not given), the max response is reported as -3.93%.
`COCc1ccc(CN2CCC(Oc3ccc(C(=O)NCc4ccccn4)cc3)CC2)o1` gave a max response of 17.2%.
`CCOc1ccc(C)cc1S(=O)(=O)NC1CCCCCC1` gave a max response of -2.48%.
In the case of `CCOc1cccc(NC(=O)C2CCCN(S(=O)(=O)c3ccc(OC)cc3)C2)c1` (stereo not given), the max response is reported as 2.3%.
For `NC1=NN(c2cccc(C(=O)O)c2)C(=O)C1`, the max response was 131% (active).
Molecule `CCOc1ccccc1NC(=S)N1CCN(c2cccc(C)c2C)CC1` has a max response of -1.77%.
In the case of `O=S(=O)(Nc1ccc2cn[nH]c2c1)c1ccccc1`, the max response is reported as 5.04%.
For `CC1(C)CC(CNCCC(c2ccc(F)cc2)c2ccco2)CCO1` (stereo not given), the max response was 0.614%.
Work on `O=C(CC(n1cncn1)C(Cl)(Cl)Cl)c1ccc([N+](=O)[O-])cc1` (stereo not given) yielded a max response of -2.22%.
`CCCOc1ccc(C(=O)C(CCC(CNCC)C(=O)c2ccc(OCCC)cc2)CNCC)cc1` (stereo not given) gave a max response of -10%.
For `Cc1ccc(C(=O)CSc2ccccc2C(=O)O)cc1`, the max response was 20.8% (active).
`CC(=O)Nc1ccc(S(=O)(=O)N2N=NC3C2C2CC4C3(CN(C(=O)OC(C)(C)C)S4(=O)=O)O2)cc1` (stereo not given) showed a max response of 3.73%.
For `O=C(Cn1ncc(N2CCCC2)c(Br)c1=O)c1ccc(Cl)cc1`, the max response was 21.9% (active).
`Cc1cccc(C)c1OCC(=O)NC(Cc1c[nH]c2ccccc12)C(=O)O` (stereo not given) showed a max response of -0.482%.
Molecule `COc1ccc(NC(=O)C(=O)NCC(=O)Nc2cccc(C(F)(F)F)c2)cc1` has a max response of -1.93%.
For `COc1cc(OC)c(C(=S)N2CCCC2)cc1OC`, the max response was -2.47%.
Molecule `COc1ccc(CN(C)C(=S)Nc2ccc(Cl)cc2Cl)cc1` has a max response of -0.677%.
For `O=C(NC1CC1)c1cccc(Br)c1`, the max response was -2.43%.
`O=C(Nc1cc(S(=O)(=O)N2CCOCC2)ccc1Cl)c1cc(=O)c2ccccc2o1` gave a max response of 2.68%.
Work on `COc1ccc(C)cc1Nc1nc(-c2c(C)[nH]c3ccccc23)cs1` yielded a max response of 11.4%.
For `COc1ccc(S(=O)(=O)N2CCC(C(=O)NCCC(=O)NCc3cccc(OC)c3)CC2)cc1`, the max response was -2.91%.
For `CC(CC(=O)O)C(=O)c1ccc(Cl)c([N+](=O)[O-])c1` (stereo not given), the max response was -0.656%.
`Cc1nc([N+](=O)[O-])nn1C12CC3CC(CC(Br)(C3)C1)C2` showed a max response of 15.4%.
`Cc1ccc(CN2CCN(c3ncccn3)CC2)c(C)c1` showed a max response of 1.42%.
`NCCCCC(N)C(=O)O` (stereo not given) gave a max response of -7.46%.
`COc1ccc(Nc2ncnc3ccc(OC)cc23)cc1` gave a max response of 4.47%.
In the case of `CCC1(CC)NC(=O)N(CC(=O)OCC(=O)NC(=O)c2ccccc2)C1=O`, the max response is reported as -1.66%.
For `Cc1cc([N+](=O)[O-])ccc1NC(=O)C1CCCO1` (stereo not given), the max response was 3.91%.
Molecule `CCn1c(CC(=O)Nc2ccccc2)nnc1SCC(=O)N1CCOCC1` has a max response of -2.97%.
With `Cc1ccc(C2CCN(C(=S)Nc3cccc(Cl)c3)C2)cc1` (stereo not given) the max response was 23.2% (active).
For `O=C(CN1C(=O)C2C3C=CC(C3)C2C1=O)Nc1nc(-c2ccccn2)cs1` (stereo not given), the max response was -1.06%.
For `CCCCCc1ccc(-c2cn(Cc3ccc4ccccc4c3)nn2)cc1`, the max response was -2.64%.
With `COCCSc1nnc(NC(=O)CCS(=O)(=O)Cc2ccccc2)s1` the max response was -1.53%.
In the case of `Cn1c(CSCC(=O)Nc2ccccc2)nnc1SCc1ccccc1`, the max response is reported as 1.76%.
Work on `C#CCOc1ccccc1/C=C1/C(=O)ON=C1C` yielded a max response of 7.98%.
With `COc1ccc(-n2nnnc2SCC(=O)Nc2ccccc2)cc1` the max response was -4.18%.
In the case of `CCN(C(=O)COc1cccnc1[N+](=O)[O-])C1CCS(=O)(=O)C1` (stereo not given), the max response is reported as -3%.
Work on `O=C(CSCc1ccc([N+](=O)[O-])cc1)Nc1cccc(C(=O)Nc2ccccc2C(=O)O)c1` yielded a max response of -3.69%.
With `COc1ccc2cc(C(=O)NCC3CCCO3)[nH]c2c1` (stereo not given) the max response was 62.1% (active).
Work on `CCCOc1ccc2c3c(c(=O)oc2c1OCCC)CCC3` yielded a max response of -3.41%.
Molecule `CC1=C(C(N)=O)C(c2ccc(F)cc2)n2nc(CCCO)nc2N1` (stereo not given) has a max response of 5.22%.
For `COc1ccc2oc(-c3cccc(NC(=O)CSc4ccc(Cl)cc4)c3)nc2c1`, the max response was 14.3% (active).
For `C=Cc1ccc(C(=O)N2CCCC(CCC(=O)N3CCN(c4ccccn4)CC3)C2)cc1` (stereo not given), the max response was -3.56%.
`CCCc1c(C(=O)N/N=C(\C)CCc2ccc(OC)cc2)nnn1-c1nonc1N` gave a max response of 11%.
Molecule `COC(=O)c1cc(OC)c(OC)cc1NC(=O)CSc1ccc(C)cc1` has a max response of -2.51%.
In the case of `O=C(CCN1C(=O)c2ccncc2C1=O)Nc1ccc2c(c1)OCCO2`, the max response is reported as 1.67%.
`Nc1ncc(CN2CCCC(C(=O)Nc3ccc(-c4ccco4)cc3)C2)cn1` (stereo not given) showed a max response of -1.66%.
With `CC12CN3CCN(CC(C3)/C1=N\NC(=O)c1ccccc1N)C2` the max response was 42.9% (active).
`COc1cccc(CNC(=O)c2n[nH]c3ccccc23)c1` gave a max response of 27.4%.
Molecule `Cc1ccc(N2C(=O)SC(N(CC(=O)O)c3ccc(C)cc3)C2=O)cc1` (stereo not given) has a max response of 5.36%.
`S=C(NCc1cccs1)Nc1ccc(Cl)cc1` gave a max response of 13.8%.
`CC1CCC(C(C)C)C(=O)/C1=C\c1ccc(NC(=O)CCC(=O)O)cc1` (stereo not given) gave a max response of -5.07%.
With `N#Cc1cccc(CSc2ncnc(N)n2)c1` the max response was 5.59%.
With `O=c1c2sccc2nc(SCc2cc(=O)n3ccccc3n2)n1-c1ccc(Br)cc1` the max response was -4.5%.
`CNc1nc(-c2ccccc2)cc(-c2ccccc2)n1` showed a max response of -1.91%.
`Cc1noc(C)c1C(=O)NCCc1ccc(S(N)(=O)=O)cc1` showed a max response of -1.04%.
In the case of `CCN(CC)c1ccc2c(Nc3ccccc3)c(C=O)c(=O)oc2c1`, the max response is reported as 17.7% (active).
For `O=C(Nc1ccccc1C(=O)N1CCCCCC1)c1ccccc1Cl`, the max response was -3.34%.
Molecule `Cc1cccc(NS(=O)(=O)c2cc(Cl)ccc2Cl)n1` has a max response of -0.991%.
With `Brc1ccccc1CN1CCC(Cc2ccccc2)CC1` the max response was -0.443%.
For `CN(c1ccccc1)S(=O)(=O)c1cc(C(=O)Nc2nc3ccccc3[nH]2)ccc1Cl`, the max response was 16.5% (active).
With `Cc1ccc(NC(=S)Nc2ncccc2C)c(C)c1` the max response was 42.7% (active).
Work on `Cc1ccc(C)c(CSc2nc(-c3ccco3)nc3c2c(=O)n(C)c(=O)n3C)c1` yielded a max response of -2.42%.
With `CC(Sc1nnnn1C1CCCCC1)C(=O)O` (stereo not given) the max response was 5.78%.
`COc1ccccc1C(=O)N1C(CC(=O)Nc2ccccc2C)C(=O)NC2CCCCC21` (stereo not given) showed a max response of -3.1%.
Molecule `CCCCC1(C(=O)OCC)NC(c2ccc(O)cc2)C2C(=O)N(c3ccccc3)C(=O)C21` (stereo not given) has a max response of -1.77%.
For `CCN(CC)c1ccc(/C=N/Nc2nc(C)cc(C)n2)c(O)c1`, the max response was 22.2% (active).
With `CNc1nc(Nc2ccc(C)c(Cl)c2)nc(N)c1[N+](=O)[O-]` the max response was 32.5% (active).
In the case of `CCN(CC)c1ccc(/C=N/NC(=O)CNC(=O)c2cccs2)cc1`, the max response is reported as 19.2% (active).
In the case of `CN(C)CCN=c1cc(-c2ccccc2)oc2ccc(Cl)cc12`, the max response is reported as 23.6% (active).
`O=C(OCc1ccc([N+](=O)[O-])cc1)C1CC(=O)N(Cc2ccccc2Cl)C1` (stereo not given) showed a max response of 5.26%.
Molecule `O=C(Cc1csc(Nc2nc(=S)[nH]c3ccccc23)n1)NCCCN1CCN(c2cccc(Cl)c2)CC1` has a max response of 1.69%.
For `Cc1[nH]c(C)c(S(=O)(=O)N2CCN(c3cccc(C(F)(F)F)c3)CC2)c1C(=O)N1CCCC1`, the max response was -5.38%.
With `COc1cc(/C=C2\SC(=O)NC2=O)ccc1OCc1ccc(Cl)nc1` the max response was -3.18%.
In the case of `O=C(c1ccc(CSc2ccccc2)cc1)N1CCCCCC1`, the max response is reported as 66.2% (active).
`FC(F)(F)C1CCCN(c2nsc3ccccc23)C1` (stereo not given) showed a max response of -4.78%.
Work on `O=C(Cc1c(Cl)cccc1Cl)NC1CC1` yielded a max response of -4.84%.
In the case of `Cc1csc(NC(=O)c2ccc(-c3ccc(Cl)cc3Cl)o2)n1`, the max response is reported as 11.3%.
Molecule `O=S(=O)(Nc1ccccc1Br)c1cccs1` has a max response of -5.92%.
For `CO/N=C/CC(=O)c1ccc(OC)cc1`, the max response was 49.2% (active).
For `CCc1ccc(C(CNc2nc(C(F)(F)F)nc3ccccc23)N(C)C)cc1` (stereo not given), the max response was -6.3%.
Work on `COc1ccccc1-c1noc(CSc2nc(C)cc(=O)[nH]2)n1` yielded a max response of 1.82%.
Molecule `COc1cc(OC)c2c(c1C(CCN1CCCCC1)c1ccc(N(C)C)cc1)OC(=O)CC2c1ccc(N(C)C)cc1` (stereo not given) has a max response of -4.1%.
Molecule `CN(CCC(=O)Nc1cc(S(=O)(=O)N(C)C)ccc1Cl)CC(=O)Nc1ccc(F)cc1` has a max response of -1.74%.
`O=C(C[n+]1cc(-c2ccc(Cl)c(Cl)c2)n2c1CCC2)c1cccs1` showed a max response of -1.98%.
With `COc1cccc(CNC(=O)C2CCCN(c3ncnc4c3nc3n4CCCCC3)C2)c1` (stereo not given) the max response was -1.2%.
Molecule `O=C(c1ccc(Oc2ccc(Cl)cc2)c([N+](=O)[O-])c1)N1CCCC1` has a max response of -3.06%.
